Consider 92 compounds from PubChem BioAssay AID463173 (ICCB-Longwood Screening Facility, Harvard Medical School, 2010).

SMILES strings stand for the structures. Hit rate of the full screen: of about 52,000 compounds, about 4,300 (8.3%) were called active. The list comes from a sample in which actives are over-represented; it also holds similar structures and randomly drawn compounds. A number with no mark means an inactive call. Rule as the data show it: active = survival mostly below about 52% (no sharp cut-off); inactive = mostly above about 56%.

The test system of the assay is DeltatarO mutant. Nature of the assay: growth inhibition of S. aureus wild type versus tarO mutant, primary screen, teichoic acid synthesis inhibitors, RN4220, OD600 (AID 463173). The conditions noted are these: OD600, 18 h, hits give low values, screened at 18.75 µg/mL (by protocol).
For the compound `COCCNC(=O)C(=O)Nc1c2c(nn1-c1ccccc1)CS(=O)(=O)C2`, the survival was 92%.

As for `CC(C)c1ccc(/C=C(\C#N)c2nc(-c3ccc(O)cc3)cs2)cc1`, the survival is -1% (active).

For `CCCSc1nc2sc3c(c2c(=O)n1Cc1ccccc1)CC(C)(CC)OC3` (configuration not stated), the survival is 14% (active).

Regarding `COc1ccc(C2C(C(=O)Nc3ccccc3)=C(C)Nc3nc(-c4ccccc4)nn32)cc1OC` (configuration not stated), the survival is 85%.

For the compound `CCS(=O)(=O)N1CC(=O)N(c2ccc(Cl)cc2)C(C)(C(=O)NC2CCCCCC2)C1` (configuration not stated), the survival is 115%.

As for `Cn1c(CCNC(=O)c2ccco2)nc2cc(NC(=O)COc3ccc(Cl)cc3)ccc21`, the survival was 58%.

Regarding `Cc1ccc(-c2ccc(=O)n(C(C)C(=O)Nc3ccccc3Cl)n2)cc1C` (configuration not stated), the survival is 66%.

For `CCOC(=O)c1[nH]cnc1C(=O)Nc1ccc(F)cc1`, the survival is 64%.

Take `CCCC1N=C2c3ccccc3N=C(SCC(=O)NCCc3ccc(Cl)cc3)N2C1=O` (configuration not stated): the survival was 93%.

As to `CCc1ccc(-c2cc(C)no2)cc1S(=O)(=O)Nc1ccc(C)cn1`, the survival is 55%.

On to `COc1ccccc1C(=O)Nc1c(C(=O)Nc2ccccc2F)oc2ccccc12`, for which the survival was 13% (active).

As for `Cc1nc(-c2ccccc2)sc1-c1ccc(SCC(=O)NCc2ccccc2)nn1`, the survival was 58%.

On to `O=C(Nc1ccc(OC(F)(F)F)cc1)NC1COc2ccccc2C1` (configuration not stated), for which the survival is 0% (active).

In the case of `CCSc1nnc(C2CCCN(CC(=O)Nc3nc(C)cs3)C2)n1C` (configuration not stated), the survival was 91%.

For the compound `O=C(Nc1ccc(N2CCN(CCOc3ccc(Cl)cc3)CC2)c(C(=O)O)c1)c1ccc(F)cc1`, the survival is 20% (active).

For the compound `Cc1cccc(NC(=O)CSc2nc3c(sc4ccccc43)c(=O)n2CCCC(=O)NC2CCCC2)c1`, the survival is 87%.

For `Fc1ccccc1N1CCN(c2ncnc3onc(-c4ccc(Cl)cc4)c23)CC1`, the survival was 54% (active).

As to `CCC(=O)N1CCc2cc(OC)c(OC)cc2C1COc1ccc2c(C)cc(=O)oc2c1` (configuration not stated), the survival is 136%.

With `COc1cccc(C(=O)Nc2ccc3nc(SCC(=O)N4CCc5ccccc54)sc3c2)c1`, the survival is 59%.

With `CCOc1ccc(-c2cc(C(=O)NCc3ccccc3Cl)c3ccccc3n2)cc1`, the survival was 89%.

On to `Cc1cc(F)ccc1NC(=O)c1c(C)oc2c1C1=NCCN1C=N2`, for which the survival was 102%.

On to `CCOC(=O)c1c(NC(=O)c2cc(-c3ccc(OC)cc3)on2)sc(C)c1C`, for which the survival was 45% (active).

Turning to `COc1ccc(NC2=C(c3ccccc3)C(=O)c3ccccc32)cc1Cl`, the survival is 116%.

Consider `Cc1ccccc1-n1c(=O)c2c3c(sc2n2cnnc12)CCCC3`, for which the survival is 72%.

As for `COc1ccc(NC(=O)C2CCCN2S(=O)(=O)c2ccc3nc(-c4ccccc4)[nH]c3c2)cc1` (configuration not stated), the survival is 77%.

Take `CCOc1ccc(-c2nn(CC(=O)NC3CCCC3)c3c2cnc2ccc(F)cc23)cc1`: the survival was 144%.

As for `Nc1nonc1/C(=N/O)N1CCCC1`, the survival was 113%.

For `COc1cc(C(=O)Nc2ccc(OCc3cc(=O)n4ccc(C)cc4n3)cc2)cc(OC)c1OC`, the survival is 8% (active).

Turning to `CCOC(=O)c1ccccc1NC(=O)c1c2c(nc3ccccc13)C(=O)N(C1CCCCC1)C2`, the survival is 75%.

On to `O=C(Cn1c(=O)ccc2cc(S(=O)(=O)N3CCCC3)ccc21)Nc1ccccc1`, for which the survival is 57%.

Consider `Cc1ccc(C)c(CN2C(=O)c3ccccc3S(=O)(=O)c3ccc(C(=O)N4CCCCC4)cc32)c1`, for which the survival was 61%.

For the compound `COc1ccc(C)cc1NS(=O)(=O)c1ccc2c3c(cccc13)C(=O)N2`, the survival is 58%.

Take `COc1ccc2c(Sc3ccc(Cl)cc3)c(C(=O)N3CCC(C)CC3)[nH]c2c1`: the survival was 64%.

For the compound `CCOc1ccc(S(=O)(=O)NCCc2csc(-c3ccc(Cl)cc3)n2)cc1`, the survival is 91%.

As for `O=C1CC(N2CCC(c3nc4ccccc4[nH]3)CC2)C(=O)N1` (configuration not stated), the survival was 84%.

With `CCc1ccccc1N(CC)C(=O)C1CCN(c2ncnc3c2nc2n3CCCCC2)CC1`, the survival was 83%.

As for `Cn1c(=O)c2c(nc(SCC(=O)Nc3ccc(OC(F)(F)F)cc3)n2Cc2cccc(C(F)(F)F)c2)n(C)c1=O`, the survival is 86%.

Take `CCCN(CCC)CCNC(=O)c1sc2nc3n(c(=O)c2c1C)CCCCC3`: the survival is 62% (active).

For the compound `COC(=O)c1nnn(-c2ccc(Br)cc2)c1C(=O)OC`, the survival was 79%.

`CCN(CC)c1ccc(C(=O)Nc2ccc3nc(N(CC)CC)cc(C)c3c2)cc1`: the survival is 52%.

For `CCNc1cc(N2CCN(C3CCCCC3)CC2)c2noc3c2c1C(=O)c1ccccc1-3`, the survival was 73%.

Regarding `CCOC(=O)CSc1nc2sc3c(c2c(=O)n1CC)CCCC3`, the survival is 58%.

For the compound `Cc1cccc(Cc2c(C)nc3nc(SCc4ccccc4C)nn3c2C)c1`, the survival was 95%.

In the case of `CCc1nn(C(C)C(=O)N2CCN(c3ccccc3)CC2)c(=O)c2cc3occc3n12` (configuration not stated), the survival was 82%.

Take `COc1ccc(CNC(=O)CCn2c(=O)c3cccn3c3ccc(F)cc32)cc1OC`: the survival was 91%.

Regarding `CCOc1ccc(NC(=O)c2c(NC(=O)c3cccs3)sc3c2CCC(C(C)(C)C)C3)cc1` (configuration not stated), the survival is 67%.

As to `CCC(OC(=O)CN1C(=O)c2ccccc2C1=O)C(=O)NC1CCCC1` (configuration not stated), the survival is 83%.

As for `CCc1cccc(C)c1NC(=O)Cn1cc2c(n1)CCCCC2`, the survival was 90%.

In the case of `COc1ccc(N(Cc2cccs2)C(=O)COc2cccc(Cl)c2)cc1`, the survival is 42% (active).

Turning to `Cc1c(C(=O)N(C)C)sc2c1c(=O)n(-c1ccc(F)cc1)c(=O)n2Cc1ccccc1C#N`, the survival is 76%.

On to `CCS(=O)(=O)N1CC(=O)N(c2cc(C)cc(C)c2)C(C)(C(=O)NC2CCCCC2)C1` (configuration not stated), for which the survival is 92%.

Regarding `Cc1ccc(C(=O)N2CCc3cc(CNC(=O)c4ccnn4C)ccc32)cc1`, the survival is 91%.

In the case of `COc1ccc(Nc2nnc(-c3cc4cc(Cl)ccc4oc3=O)s2)cc1`, the survival is 81%.

With `Cc1cccc(CNS(=O)(=O)c2csc(C(N)=O)c2)c1`, the survival was 76%.

Consider `COc1ccc(N2CCN(C(=O)c3oc4ccccc4c3NC(=O)c3ccccc3OC)CC2)cc1`, for which the survival was 131%.

As for `Cc1ccc(-n2ncc(C(=O)NCCN3CCC(Cc4ccccc4)CC3)c2C2CCN(C(=O)OC(C)(C)C)CC2)cc1`, the survival is 98%.

Regarding `CCCNc1nc2c(c(=O)n(C)c(=O)n2C)n1CC(O)COc1ccccc1` (configuration not stated), the survival is 62%.

For `N#CC(C#N)=C1c2ccccc2-c2c1nc1ccccc1[n+]2[O-]`, the survival was 78%.

Take `CN(c1ccc(C(=O)NCC2CCCO2)cc1)S(C)(=O)=O` (configuration not stated): the survival was 74%.

For `O=c1oc2cc(O)ccc2cc1-c1nc(-c2ccc(Cl)c(Cl)c2)cs1`, the survival was 101%.

For `COc1ccccc1C(OC(=O)c1ccco1)C(=O)NCC1CCCO1` (configuration not stated), the survival was 85%.

For the compound `COc1cc(C(=O)NCC(c2ccco2)S(=O)(=O)c2cccs2)cc(OC)c1OC` (configuration not stated), the survival was 91%.

For `COc1ccc(-c2coc3c2c(C)cc2oc(=O)c(CC(=O)O)c(C)c23)cc1`, the survival was 42% (active).

With `COc1cccc(CNc2nc3c(-c4ccccc4)nnn3c3ccccc23)c1`, the survival is 84%.

`Cc1ccc(NC(=O)CSc2nc3ccccc3n2CC(=O)N2CCC(C)CC2)cc1C`: the survival is 17% (active).

Consider `Cc1c(Cl)cccc1NC(=O)CCn1nc(C)c2c(C)n(-c3ccccc3)nc2c1=O`, for which the survival was 92%.

Regarding `COc1ccc(CCNC(c2ccc(F)cc2)c2nnc(-c3ccccc3Cl)o2)cc1OC` (configuration not stated), the survival is 57%.

As to `Cc1ccc(CN(Cc2cccn2-c2nnc(N3CCCC3=O)s2)C(=O)Nc2cc(C)cc(C)c2)cc1`, the survival is 123%.

In the case of `COc1ccccc1N1CCN(C(=O)C2CCCN(S(=O)(=O)c3ccc4c(c3)CCCN4C(C)=O)C2)CC1` (configuration not stated), the survival is 88%.

Take `O=C1C2=C(Nc3ccccc3SC2c2ccccc2C(F)(F)F)c2ccccc21` (configuration not stated): the survival was 24% (active).

On to `CCN(CCCNC(=O)c1cc2cc3cc(C)ccc3nc2s1)c1cccc(C)c1`, for which the survival is 102%.

Take `COc1ccc(NC(=O)c2cc(C3CC3)nc3c2c(C)nn3-c2ccccc2)c(OC)c1`: the survival is 37% (active).

Regarding `COc1ccc(C2c3c(-c4ccc(F)cc4)n[nH]c3C(=O)N2c2ccccc2)cc1OC` (configuration not stated), the survival was 124%.

Turning to `COc1cccc(C(=O)Nc2ccc3nc(N4CCC(C)CC4)cc(C)c3c2)c1`, the survival was 47%.

Regarding `COc1ccc(-c2ccc(CCC(=O)O)n2-c2ccc(Cl)cc2C)cc1`, the survival is 47% (active).

For the compound `Cc1ccc(NC(=O)CCn2nc(-c3ccccc3)c3ccccc3c2=O)c(C)c1`, the survival was 52% (active).

`Cc1nc(-c2ccccc2)cc(=O)[nH]1`: the survival was 109%.

For the compound `O=C(NCc1ccccc1)c1cccc(Nc2nc3ccccc3n3nnnc23)c1`, the survival is 71%.

`CC(C)Oc1ccc(C(=O)NCc2cccnc2)cc1`: the survival was 70%.

As to `Cc1ccc(NC(=O)c2ccc(NC(=O)N3CCSc4ncccc43)cc2)c(Cl)c1`, the survival was 64%.

Turning to `COC(=O)c1cc2oc3ccccc3c2n1CC(=O)Nc1ccc(OC)c(OC)c1`, the survival is 79%.

Regarding `Cc1cc(C)c(S(=O)(=O)NCC(c2ccco2)N2CCOCC2)c(C)c1` (configuration not stated), the survival was 89%.

As to `CC(CN)(NS(=O)(=O)c1ccccc1)c1ccccc1` (configuration not stated), the survival was 84%.

With `COc1ccc(CC(=O)Nc2ccc3nc(Nc4cccc(Cl)c4)cc(C)c3c2)cc1OC`, the survival was 46% (active).

As to `Cc1ccc(-c2nc3cccnc3s2)cc1NC(=O)C(C)C`, the survival was 112%.

For the compound `Cc1ccc(NC(=O)C2CCCN(c3ncnc4c3nc3n4CCCCC3)C2)cc1F` (configuration not stated), the survival is 92%.

For the compound `Cc1cccc(C)c1NC(=O)c1csc2c1CCCC2`, the survival is 90%.

For the compound `CSc1ccc(CNC(=O)Cn2c(-c3cccs3)cc3cc(F)ccc32)cc1`, the survival is 101%.

For `COc1ccc2oc(=O)c(-c3nc(-c4ccc(C)c(C)c4)cs3)cc2c1`, the survival is 91%.

On to `NC(=O)CN1c2cccc3cccc(c23)S1(=O)=O`, for which the survival is 104%.

For `COc1cc(NC(=O)Cn2c(=O)n(CC(=O)NCCc3ccc(OC)c(OC)c3)c(=O)c3sccc32)cc(OC)c1`, the survival is 49% (active).

On to `CCOc1cc(C(=O)Nc2ccncc2)cc(OCC)c1OCC`, for which the survival was 94%.
